Measurements taken from PubChem BioAssay (Tox21).
Results filed as inconclusive are left out. The source made the active and inactive calls. Unless noted, calls follow the shape of the dose curve; as a rule, active = well fitted curve in the direction sought with a large enough effect in the repeat runs; inconclusive = weak or mixed curves; inactive = no such curve, though single readings can be large; an effect the other way counts as inactive or inconclusive.

Columns and labels:
[1] = qHTS assay to identify small molecule antagonists of the sonic hedgehog signaling (Shh) pathway (AID 1259369; calls by dose curve; also: nearly all actives have a fitted effect of over 45% in size); conditions: NIH/3T3 Gli1-Luc reporter, Shh antagonist, luminescence 24 h; series mostly up to 92.4 µM
Outline: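 Cells are plated and held 4hr at 37 C, compounds (DMSO) are pinned in, conditioned medium is added to stimulate the pathway, and after 24hr luciferase reagent is added for 30min before luminescence is read.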

[2] = molecular target: Estrogen receptor beta (Homo sapiens) (UniProt Q92731); assay: qHTS assay to identify small molecule agonists of the estrogen receptor beta (ER-beta) signaling pathway (AID 1259377; active = well fitted activation curve with a large enough effect in the signal ratio in the repeat runs, not every such curve was filed as active; the % refers to the signal ratio); conditions: ER-beta-UAS-bla HEK293T, beta-lactamase FRET ratio, 16 h; series mostly up to 92.4 µM
Outline: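 Screening used GripTite ER-beta-UAS-bla cells held in 2% charcoal-stripped FBS medium. After overnight (16 hr) compound incubation at 37C, beta-lactamase activity was detected with a FRET substrate by fluorescence.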

[3] = molecular target: Estrogen receptor beta (Homo sapiens) (UniProt Q92731); assay: qHTS assay to identify small molecule antagonists of the estrogen receptor beta (ER-beta) signaling pathway (AID 1259378; active = well fitted inhibition curve with a large enough effect in the signal ratio in the repeat runs, not every such curve was filed as active; the % refers to the signal ratio); conditions: ER-beta-UAS-bla HEK293T, beta-lactamase FRET ratio, 16 h; series mostly up to 92.4 µM
Outline: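 ER-beta-UAS-bla HEK293T (GripTite) cells in 2% charcoal-stripped FBS medium were preincubated 6 hr at 37C, dosed with compound, then stimulated with 1 nM E2 (final) for 16 hr; beta-lactamase reporter read by B/G FRET fluorescence after 2 hr substrate loading.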

[4] = qHTS assay to identify small molecule agonists of the androgen receptor (AR) signaling pathway in the presence of an antagonist - cell viability counter screen (AID 1259379); conditions: MDA-kb2 viability, CellTiter-Fluor, 16 h; series mostly up to 92.4 µM;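 also: MDA-kb2 human breast cancer cells carrying an MMTV luciferase reporter; nearly all actives have a fitted effect of over 25% in size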
Outline: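 Cytotoxicity is assessed by CellTiter-Fluor in MDA-kb2 cells carrying an MMTV-driven luciferase reporter. Cells receive 3.0uM nilutamide plus compounds at 15 concentrations and incubate 16 hr at 37C without CO2 before fluorescence reading.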

[5] = qHTS assay to identify small molecule agonists of the estrogen receptor beta (ER-beta) signaling pathway - cell viability counter screen (AID 1259380); conditions: ER-beta-bla HEK293T viability, CellTiter-Glo luminescence, 16 h; series mostly up to 92.4 µM; also: nearly all actives have a fitted effect of over 30% in size
Outline: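 Cytotoxicity is measured in parallel with the reporter screen: after 16 hr compound exposure at 37C and a 2 hr LiveBLAzer step, CellTiter-Glo is added to the same ER-beta-UAS-bla HEK293T wells and luminescence read after 30 min.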

[6] = qHTS assay to identify small molecule antagonists of the estrogen receptor beta (ER-beta) signaling pathway - cell viability counter screen (AID 1259382); conditions: ER-beta-UAS-bla HEK293T viability, CellTiter-Glo luminescence, 16 h; series mostly up to 92.4 µM; also: nearly all actives have a fitted effect of over 55% in size
Outline: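 Cytotoxicity counter screen multiplexed with the beta-lactamase antagonist assay: GripTite HEK293T ER-beta-bla cells were treated 16 hr with test chemicals in the presence of 1nM 17-beta-estradiol, and viability was measured by CellTiter-Glo.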

[7] = qHTS assay to identify small molecule agonists or antagonists of the thyroid stimulating hormone receptor (TSHR) signaling pathway - wild type cell line counter screen (AID 1259384; calls by dose curve); conditions: HEK293 wild type, cAMP HTRF counter-screen; series mostly up to 92.4 µM
Outline: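 Wild-type HEK293 cells were plated 18 h at 37 C/5% CO2, pin-dosed with compound plus Ro20-1724 medium, held 30 min at room temperature, then given cAMP-d2 and anti-cAMP-cryptate; fluorescence was read after 1 h. Fifteen concentrations, triplicate.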

[8] = molecular target: Thyrotropin receptor (Homo sapiens) (UniProt P16473); assay: qHTS assay to identify small molecule antagonists of the thyroid stimulating hormone receptor (TSHR) signaling pathway (AID 1259385; calls by dose curve; also: nearly all actives have a fitted effect of over 20% in size); conditions: TSHR-HEK293 cAMP HTRF, TSH-stimulated antagonist mode; series mostly up to 92.4 µM
Outline: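 TSHR-HEK293 cells were plated and held 18 h at 37C/5% CO2, then given compound plus Ro20-1724 and stimulated with TSH at 1.5 ng/mL final. After 30 min at room temperature, cAMP was detected with cAMP-d2/anti-cAMP-cryptate (1 h) by fluorescence.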

[9] = qHTS assay to identify small molecule agonists of the estrogen receptor alpha (ER-alpha) signaling pathway in the presence of an antagonist - cell viability counter screen (AID 1259386); conditions: VM7Luc4E2 viability, CellTiter-Fluor fluorescence, 22 h; series mostly up to 92.4 µM;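 also: cells exposed to compounds for 22 h at 37 °C before the viability read; nearly all actives have a fitted effect of over 30% in size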
Outline: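 Cytotoxicity was measured in parallel with the ERE-luciferase agonist screen, in the same wells. The cells were VM7Luc4E2, which endogenously express ER-alpha, and treatment was with compounds plus 10.0nM ICI-182,780 for 22hr.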

[10] = molecular target: Progesterone receptor (Homo sapiens) (UniProt P06401); assay: qHTS assay to identify small molecule agonists of the progesterone receptor (PR) signaling pathway (AID 1346784; calls by dose curve; also: nearly all actives have a fitted effect of over 30% in size); conditions: PR-UAS-bla HEK293T, beta-lactamase FRET ratio, 16 h; series mostly up to 92.4 µM
Outline: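 Seed PR-UAS-bla HEK 293T cells (2% charcoal-stripped FBS), incubate 6 hr at 37C; add compounds in DMSO, 16 hr at 37C; add LiveBLAzer B/G substrate, 2 hr RT; read fluorescence intensity.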

[11] = molecular target: Progesterone receptor (Homo sapiens) (UniProt P06401); assay: qHTS assay to identify small molecule antagonists of the progesterone receptor (PR) signaling pathway (AID 1346795; active = well fitted inhibition curve with a large enough effect in the signal ratio in the repeat runs, not every such curve was filed as active; the % refers to the signal ratio); conditions: PR-UAS-bla HEK293T, beta-lactamase FRET ratio, 16 h; series mostly up to 92.4 µM
Outline: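 Screening used a GripTite HEK293T line with PR-responsive UAS-beta-lactamase. Cells were challenged with compound in the presence of 1 nM R5020 final for 16 hr at 37C; B/G FRET substrate, 2 hr room temperature, fluorescence.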

[12] = qHTS assay to identify small molecule antagonists of the progesterone receptor (PR) signaling pathway - cell viability counter screen (AID 1346798); conditions: PR-UAS-bla HEK293T viability, CellTiter-Glo luminescence, 16 h; series mostly up to 92.4 µM; also: nearly all actives have a fitted effect of over 50% in size
Outline: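 Measures cytotoxicity in parallel with the PR antagonist reporter read: HEK293T PR-UAS-bla cells get compound and R5020 for 16 hr, and remaining viable cells are quantified by CellTiter-Glo luminescence.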

[13] = qHTS assay to identify small molecule agonists of the progesterone receptor (PR) signaling pathway - cell viability counter screen (AID 1346799; calls by dose curve; also: nearly all actives have a fitted effect of over 45% in size); conditions: PR-UAS-bla HEK293T viability, CellTiter-Glo luminescence, 16 h; series mostly up to 92.4 µM
Outline: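 Using the same plates as the PR reporter screen, HEK293T PR-UAS-bla cells received compounds for 16 hr at 37C and were then lysed with CellTiter-Glo; luminescence was read 30 min later at room temperature.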

[14] = qHTS assay to identify small molecule antagonists of the TGF-beta/Smad signaling pathway - cell viability counter screen (AID 1346824); conditions: SBE-bla HEK293T viability, CellTiter-Glo luminescence; series mostly up to 76.8 µM; also: nearly all actives have a fitted effect of over 50% in size
Outline: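 SBE-bla HEK 293T cells were plated overnight at 37 C, then given compounds in DMSO plus TGF-beta1 (added as 0.25 ng/mL solution) for 5 hr. After the bla read, CellTiter-Glo was added to the same wells and luminescence read after 30 min at room temperature.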

[15] = qHTS assay to identify small molecule agonists of the TGF-beta/Smad signaling pathway - cell viability counter screen (AID 1346829); conditions: SBE-bla HEK293T viability, CellTiter-Glo luminescence, 5 h; series mostly up to 76.8 µM; also: top concentration of the series differs between compounds; nearly all actives have a fitted effect of over 45% in size
Outline: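 CellTiter-Glo luminescence readout; SBE-bla HEK 293T cells, overnight plating, compound 5 hr at 37 C/5% CO2, then bla substrate 2 hr RT, then CellTiter-Glo 30 min RT.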

[16] = qHTS assay to identify small molecule agonists of the TGF-beta/Smad signaling pathway (AID 1346859; active = well fitted activation curve with a large enough effect in the signal ratio in the repeat runs, not every such curve was filed as active; the % refers to the signal ratio); conditions: SBE-bla HEK293T, TGF-beta/Smad beta-lactamase reporter, 5 h; series mostly up to 76.8 µM
Outline: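 Beta-lactamase reporter activity downstream of Smad binding elements was measured in stably transfected HEK 293T cells; compounds were incubated for 5 hr, substrate for 2 hr at room temperature.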

[17] = molecular target: Thyrotropin-releasing hormone receptor (Homo sapiens) (UniProt P34981); assay: qHTS assay to identify small molecule antagonists of the thyrotropin-releasing hormone receptor (TRHR) signaling pathway (AID 1346877; active = well fitted inhibition curve with a large enough effect in the repeat runs, not every such curve was filed as active); conditions: TRHR-HEK293, TRH-induced calcium fluorescence, antagonist mode; series mostly up to 51.3 µM
Outline: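 Antagonism is measured as suppression of the calcium response to 1 nM TRH in TRHR-HEK293 cells that have been dye-loaded for 2 h at 37 °C after overnight plating. Each compound is tested at 15 concentrations in triplicate.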

[18] = molecular target: Thyrotropin-releasing hormone receptor (Homo sapiens) (UniProt P34981); assay: qHTS assay to identify small molecule agonists of the thyrotropin-releasing hormone receptor (TRHR) signaling pathway (AID 1346891; calls by dose curve;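 also: HEK293 cells expressing TRHR with calcium dye readout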); conditions: TRHR-HEK293 calcium fluorescence, agonist mode; series mostly up to 57.6 µM
Outline: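 Overnight-plated (18 h, 37 °C, 5% CO2) TRHR-Hek293 cells; 2 h calcium dye at 37 °C; compound in DMSO; 3-min kinetic fluorescence read.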

[19] = molecular target: Estrogen receptor (Homo sapiens) (UniProt P03372); assay: qHTS assay to identify small molecule agonists of the estrogen receptor alpha (ER-alpha) signaling pathway in the presence of an antagonist (AID 1259383; calls by dose curve; also: top concentration of the series differs between compounds; nearly all actives have a fitted effect of over 15% in size); conditions: VM7Luc4E2 cells, ERE-luciferase, +ICI-182,780, 22 h; series mostly up to 92.4 µM
Outline: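 Agonist-mode confirmation in the presence of the ER antagonist ICI-182,780 at 10.0nM final. Breast-derived VM7Luc4E2 reporter cells were exposed to compounds for 22hr, and ERE-driven luciferase was quantified by luminescence.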

[20] = molecular target: Androgen receptor (Homo sapiens) (UniProt P10275); assay: qHTS assay to identify small molecule agonists of the androgen receptor (AR) signaling pathway in the presence of an antagonist (AID 1259381; calls by dose curve; also: nearly all actives have a fitted effect of over 15% in size); conditions: MDA-kb2 MMTV-luciferase, AR agonist + nilutamide, 16 h; series mostly up to 92.4 µM
Outline: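 Agonist-mode confirmation screen: human MDA-kb2 cells stably expressing luciferase under an MMTV promoter bearing AR and GR response elements, co-treated with 3.0uM nilutamide (final). Luminescence measured after 16hr compound incubation.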

Measured: Potency

Sequence of Thyrotropin-releasing hormone receptor (Homo sapiens) (P34981 whole entry, looked up): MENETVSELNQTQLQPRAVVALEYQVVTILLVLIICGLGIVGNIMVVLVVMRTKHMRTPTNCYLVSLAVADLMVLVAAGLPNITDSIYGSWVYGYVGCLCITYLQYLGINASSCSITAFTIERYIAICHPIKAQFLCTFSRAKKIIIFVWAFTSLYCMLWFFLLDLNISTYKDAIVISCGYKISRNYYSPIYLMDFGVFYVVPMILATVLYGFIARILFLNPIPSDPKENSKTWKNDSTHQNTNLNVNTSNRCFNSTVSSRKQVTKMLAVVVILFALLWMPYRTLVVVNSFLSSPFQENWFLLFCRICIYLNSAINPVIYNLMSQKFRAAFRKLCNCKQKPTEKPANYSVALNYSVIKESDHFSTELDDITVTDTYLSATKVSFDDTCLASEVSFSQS
Sequence of Estrogen receptor beta (Homo sapiens) (Q92731 whole entry, looked up): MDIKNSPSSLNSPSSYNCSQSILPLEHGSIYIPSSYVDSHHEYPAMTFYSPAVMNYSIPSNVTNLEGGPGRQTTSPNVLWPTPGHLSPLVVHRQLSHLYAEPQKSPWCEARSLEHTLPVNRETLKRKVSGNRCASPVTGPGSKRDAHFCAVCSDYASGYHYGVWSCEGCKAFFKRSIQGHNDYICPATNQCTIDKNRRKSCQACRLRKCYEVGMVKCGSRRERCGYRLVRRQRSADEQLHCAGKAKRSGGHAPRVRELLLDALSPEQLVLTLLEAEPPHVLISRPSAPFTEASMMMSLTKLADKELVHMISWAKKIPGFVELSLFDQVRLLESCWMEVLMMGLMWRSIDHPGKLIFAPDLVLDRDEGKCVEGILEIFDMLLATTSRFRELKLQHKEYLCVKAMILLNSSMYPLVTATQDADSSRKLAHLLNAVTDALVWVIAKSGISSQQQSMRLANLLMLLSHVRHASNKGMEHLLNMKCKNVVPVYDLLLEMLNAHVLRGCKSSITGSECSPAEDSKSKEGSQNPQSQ
Sequence of Estrogen receptor (Homo sapiens) (P03372 whole entry, looked up): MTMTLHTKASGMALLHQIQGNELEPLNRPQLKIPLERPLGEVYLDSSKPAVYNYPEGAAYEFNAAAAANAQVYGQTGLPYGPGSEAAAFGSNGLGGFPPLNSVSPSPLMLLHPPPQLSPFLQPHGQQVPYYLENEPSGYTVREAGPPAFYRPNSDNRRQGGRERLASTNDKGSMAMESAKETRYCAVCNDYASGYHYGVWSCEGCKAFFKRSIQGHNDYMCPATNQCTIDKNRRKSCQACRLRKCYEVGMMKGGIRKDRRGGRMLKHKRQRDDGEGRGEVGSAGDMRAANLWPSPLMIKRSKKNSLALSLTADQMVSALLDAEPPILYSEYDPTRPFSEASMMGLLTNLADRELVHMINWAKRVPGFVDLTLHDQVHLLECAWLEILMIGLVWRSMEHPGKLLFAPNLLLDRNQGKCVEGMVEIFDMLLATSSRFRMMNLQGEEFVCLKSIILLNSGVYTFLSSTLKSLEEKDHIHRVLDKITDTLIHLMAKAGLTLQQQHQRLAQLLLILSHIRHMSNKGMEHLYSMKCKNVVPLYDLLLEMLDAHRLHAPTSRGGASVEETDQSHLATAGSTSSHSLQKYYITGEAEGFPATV
Sequence of Progesterone receptor (Homo sapiens) (P06401 whole entry, looked up): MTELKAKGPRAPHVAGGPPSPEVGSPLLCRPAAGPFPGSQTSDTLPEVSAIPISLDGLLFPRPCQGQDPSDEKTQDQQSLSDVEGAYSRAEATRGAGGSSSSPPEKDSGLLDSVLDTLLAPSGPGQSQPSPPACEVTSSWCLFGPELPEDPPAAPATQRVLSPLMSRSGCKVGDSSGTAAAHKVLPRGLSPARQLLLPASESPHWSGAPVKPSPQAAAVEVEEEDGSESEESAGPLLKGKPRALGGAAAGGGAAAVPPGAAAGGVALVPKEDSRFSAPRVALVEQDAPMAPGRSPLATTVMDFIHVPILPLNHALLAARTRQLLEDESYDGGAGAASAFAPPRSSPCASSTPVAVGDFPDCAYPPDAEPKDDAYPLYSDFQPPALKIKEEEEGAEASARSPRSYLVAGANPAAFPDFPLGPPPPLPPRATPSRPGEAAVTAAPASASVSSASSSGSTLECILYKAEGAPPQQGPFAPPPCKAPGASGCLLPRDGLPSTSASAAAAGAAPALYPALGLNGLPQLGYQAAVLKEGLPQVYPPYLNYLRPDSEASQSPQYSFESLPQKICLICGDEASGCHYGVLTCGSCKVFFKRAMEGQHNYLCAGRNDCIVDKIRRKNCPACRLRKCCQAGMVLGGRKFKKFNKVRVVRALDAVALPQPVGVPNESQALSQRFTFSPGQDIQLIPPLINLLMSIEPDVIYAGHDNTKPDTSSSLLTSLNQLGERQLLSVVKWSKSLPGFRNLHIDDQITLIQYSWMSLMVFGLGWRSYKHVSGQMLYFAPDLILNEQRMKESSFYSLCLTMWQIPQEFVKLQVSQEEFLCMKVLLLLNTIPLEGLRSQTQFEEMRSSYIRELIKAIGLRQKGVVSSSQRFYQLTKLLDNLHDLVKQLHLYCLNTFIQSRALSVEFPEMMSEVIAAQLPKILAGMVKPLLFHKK
Sequence of Thyrotropin receptor (Homo sapiens) (P16473 whole entry, looked up): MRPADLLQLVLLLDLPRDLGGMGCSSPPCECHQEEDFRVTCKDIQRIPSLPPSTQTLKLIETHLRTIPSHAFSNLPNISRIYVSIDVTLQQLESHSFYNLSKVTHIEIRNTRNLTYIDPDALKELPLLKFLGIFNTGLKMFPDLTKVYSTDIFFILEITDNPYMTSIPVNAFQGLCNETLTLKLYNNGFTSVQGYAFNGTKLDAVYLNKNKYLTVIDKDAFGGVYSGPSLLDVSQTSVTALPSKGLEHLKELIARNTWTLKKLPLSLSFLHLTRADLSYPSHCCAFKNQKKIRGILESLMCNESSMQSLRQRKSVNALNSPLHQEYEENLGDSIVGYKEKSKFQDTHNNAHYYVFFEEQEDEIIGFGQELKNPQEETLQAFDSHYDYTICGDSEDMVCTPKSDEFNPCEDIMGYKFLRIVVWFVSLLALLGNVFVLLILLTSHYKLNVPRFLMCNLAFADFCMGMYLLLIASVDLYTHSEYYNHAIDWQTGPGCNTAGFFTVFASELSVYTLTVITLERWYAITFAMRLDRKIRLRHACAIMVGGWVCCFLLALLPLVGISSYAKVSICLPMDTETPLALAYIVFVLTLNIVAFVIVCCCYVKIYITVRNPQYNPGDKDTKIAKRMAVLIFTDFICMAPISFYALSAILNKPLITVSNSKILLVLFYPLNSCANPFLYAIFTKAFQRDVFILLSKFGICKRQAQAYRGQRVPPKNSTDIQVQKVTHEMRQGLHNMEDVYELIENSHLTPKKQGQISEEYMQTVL
Sequence of Androgen receptor (Homo sapiens) (P10275 whole entry, looked up): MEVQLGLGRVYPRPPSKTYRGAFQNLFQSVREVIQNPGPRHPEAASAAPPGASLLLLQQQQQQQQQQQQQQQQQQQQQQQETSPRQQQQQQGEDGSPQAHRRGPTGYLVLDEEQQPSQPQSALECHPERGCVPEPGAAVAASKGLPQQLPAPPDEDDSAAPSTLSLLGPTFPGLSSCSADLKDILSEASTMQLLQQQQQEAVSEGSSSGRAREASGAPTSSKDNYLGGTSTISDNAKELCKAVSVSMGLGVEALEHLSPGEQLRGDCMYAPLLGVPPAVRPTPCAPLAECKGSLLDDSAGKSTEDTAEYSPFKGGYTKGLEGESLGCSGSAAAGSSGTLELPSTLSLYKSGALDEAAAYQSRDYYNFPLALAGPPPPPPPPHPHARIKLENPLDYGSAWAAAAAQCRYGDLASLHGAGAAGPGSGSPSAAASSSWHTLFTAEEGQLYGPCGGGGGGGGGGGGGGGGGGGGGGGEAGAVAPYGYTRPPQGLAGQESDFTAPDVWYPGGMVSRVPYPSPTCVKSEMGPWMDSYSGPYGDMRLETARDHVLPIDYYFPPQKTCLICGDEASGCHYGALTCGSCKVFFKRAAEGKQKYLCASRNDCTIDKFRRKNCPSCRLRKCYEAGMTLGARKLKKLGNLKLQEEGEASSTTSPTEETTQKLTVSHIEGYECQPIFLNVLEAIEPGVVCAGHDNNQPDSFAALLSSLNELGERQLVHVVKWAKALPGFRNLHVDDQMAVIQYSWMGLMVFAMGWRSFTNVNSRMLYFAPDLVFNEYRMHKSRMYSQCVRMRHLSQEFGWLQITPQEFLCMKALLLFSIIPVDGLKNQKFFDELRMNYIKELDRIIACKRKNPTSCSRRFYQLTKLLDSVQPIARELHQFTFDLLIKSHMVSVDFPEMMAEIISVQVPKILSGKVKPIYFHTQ

N[C@H](Cc1c[nH]c2ccccc12)C(=O)O
not listed: [19] | [20]
inactive: all other assays above

CCNC(=S)NCC
not listed: [20]
inactive: all other assays above

C=CC[N+](C)(C)CC=C
not listed: [4] | [5] | [19] | [20]
inactive: all other assays above

CC(=O)Oc1ccc(C)cc1
not listed: [4] | [7] | [8] | [11]
inactive: all other assays above

O=c1[nH]cnc2[nH]ncc12
not listed: [3] | [5] | [7] | [8] | [17] | [18] | [20]
inactive: all other assays above

CC1(C)S[C@@H]2[C@H](NC(=O)COc3ccccc3)C(=O)N2[C@H]1C(=O)O
not listed: [2] | [3] | [4] | [11] | [20]
inactive: all other assays above

CC(C)CCCCCCCOC(=O)CCCCC(=O)OCCCCCCCC(C)C
not listed: [2] | [3] | [4] | [19] | [20]
inactive: all other assays above

Brc1ccc(Br)c(Br)c1
not listed: [2] | [3] | [5] | [11] | [17] | [18] | [20]
inactive: all other assays above

CCNc1cccc(C)c1
not listed: [2] | [3] | [17] | [18] | [20]
inactive: all other assays above
